TGFb SMAD3 inh – blocks TGF-b signaling | HepG2 CAGA-GFP TGF-b/SMAD3 reporter, GFP fluorescence, 18 h; TGF-beta stimulated, 500 pg/mL final | Potency, µM (doses to about 46.1 µM), inactives show top-dose activity, negative = inhibition, actives largely listed as inhibitors | 410,000 tested, 1.2% active; further: potency means the concentration at half of the fitted maximal effect; on the % scale 0 is the no-effect control and ±100 the full control effect; nearly all actives have a fitted effect of over 65% in size
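Cell-based qHTS in HEPG2 carrying a CAGA-GFP Smad reporter; compounds added before 500 pg/mL final TGF-beta, 18 h incubation at 37 degrees C, GFP fluorescence quantified per cell by imaging cytometry.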
TDP1 inh – TDP1 (human) enzyme inhibition. Q9NUW8. recombinant TDP1, AlphaScreen DNA substrate cleavage. Potency, µM (titrated, usually from 130 µM), without a hit: at the highest dose activity change, negative = inhibition, actives largely listed as inhibitors. 350,000 tested, 0.28% active; further: potency means the concentration at half of the fitted maximal effect; on the % scale 0 is the no-effect control and ±100 the full control effect; nearly all actives have a fitted effect of over 40% in size
Target sequence (Q9NUW8 whole entry, looked up): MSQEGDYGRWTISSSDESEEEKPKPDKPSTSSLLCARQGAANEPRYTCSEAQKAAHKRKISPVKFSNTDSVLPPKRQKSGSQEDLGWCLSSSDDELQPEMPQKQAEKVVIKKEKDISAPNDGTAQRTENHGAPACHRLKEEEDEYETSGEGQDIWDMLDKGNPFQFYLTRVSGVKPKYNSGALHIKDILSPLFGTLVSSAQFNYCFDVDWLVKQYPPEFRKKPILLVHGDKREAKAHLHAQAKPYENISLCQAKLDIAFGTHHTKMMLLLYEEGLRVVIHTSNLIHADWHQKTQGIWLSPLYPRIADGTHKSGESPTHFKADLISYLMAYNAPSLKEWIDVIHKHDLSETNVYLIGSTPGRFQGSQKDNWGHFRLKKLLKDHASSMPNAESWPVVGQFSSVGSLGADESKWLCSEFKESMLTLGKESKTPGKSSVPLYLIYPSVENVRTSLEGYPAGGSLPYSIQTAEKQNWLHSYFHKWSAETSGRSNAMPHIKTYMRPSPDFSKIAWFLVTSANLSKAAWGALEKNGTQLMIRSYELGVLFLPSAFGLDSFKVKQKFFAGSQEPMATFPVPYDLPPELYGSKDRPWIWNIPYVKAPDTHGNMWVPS
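Signal: AlphaScreen proximity between streptavidin donor and anti-FITC acceptor beads on intact substrate. Reaction: Tdp1 1 nM, substrate 15 nM final, 5 min RT after 15 min compound preincubation.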
IL1B secr inh – blocks inflammasome-driven IL-1 beta release | THP-1 LPS/ATP IL-1B secretion, AlphaLISA, 16 h; active compounds read low | activity change, % at 57.5 µM | 360,000 tested, 4.7% active | AID 743279; in the data active means activity change below about -50%; inconclusive means mostly about -30% to -49%; further: on the % scale 0 is the no-effect control and ±100 the full control effect
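THP-1 cells pretreated 1 hr with compounds (up to 57.5 uM final), then stimulated with LPS (250 ng/mL final) plus ATP (1.25 mM final); secreted IL-1B measured by AlphaLISA after 16 hr, decreased signal indicating inhibition.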
TDP1 cell CPT – DT40-hTDP1 cell growth loss with CPT | Potency, µM (doses to about 46.2 µM), inactives show at the top dose activity change, negative = growth inhibition, usual class: inhibitors | 420,000 tested, 12% active | chicken DT40 Tdp1-/-;hTDP1 cells + 20 nM CPT, ATP luminescence, 48 h; further: potency means the concentration at half of the fitted maximal effect; on the % scale 0 is the no-effect control and ±100 the full control effect; nearly all actives have a fitted effect of over 55% in size
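Chicken DT40 Tdp1-/- cells complemented with human TDP1, 400 cells/well, exposed to compounds plus 20 nM camptothecin for at least 48 h at 37 C; viability read as ATP content by CellTiter-Glo luminescence.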
HepG2 tox – HepG2 cytotoxicity, counter-screen for TGF-b inhibitors. HepG2 CAGA-GFP viability, ATP luminescence, 18 h. Potency, µM (titrated, usually from 46.1 µM), inactives show top-dose activity change, negative = cytotoxicity, hits mostly cytotoxic. 410,000 tested, 0.76% active. AID 588856; further: potency means the concentration at half of the fitted maximal effect
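CellTiter-Glo luminescence gave cytotoxicity after 18 hours at 37 degrees C. The cells were HepG2 CAGA-GFP in 1% FBS DMEM, stimulated with 500 pg/mL TGF-beta after compound addition. %Activity was normalised to no-cell wells (complete cell-killing) and DMSO (no toxicity), and curves were fitted and classified.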
DT40 TDP1 no CPT – qHTS for Inhibitors of human tyrosyl-DNA phosphodiesterase 1 (TDP1): qHTS in cells in absence of CPT; 420,000 tested, 15% active; DT40 Tdp1-/- hTDP1 cells, no CPT, ATP luminescence, 48 h; Potency, µM (titrated, usually from 46.2 µM), without a hit: at the highest dose activity change, negative = growth inhibition, usual class: inhibitors; AID 686978, 2013; further: potency means the concentration at half of the fitted maximal effect; on the % scale 0 is the no-effect control and ±100 the full control effect; nearly all actives have a fitted effect of over 55% in size
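Stably hTDP1-transfected Tdp1-null chicken DT40 cells were treated with library compounds minus camptothecin and grown for at least 48 hr at 37 °C, after which cellular ATP was quantified by luminescence.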
Active calls of the source: *; ? = inconclusive; · = no result given; [ ] = dose if it differs, or a comment. A selection: hits, their analogues and other compounds. The true share with any hit is near 19%. Unless noted, the call rests on the fitted dose curve; in most records, active means well fitted curve in the direction sought with a large enough effect; inconclusive means small, poorly fitted or top-dose-only effect, or another doubt; inactive means no such curve, though single readings can be large; an effect the other way counts as inactive or inconclusive.

SMILES	TGFb SMAD3 inh	TDP1 inh	IL1B secr inh	TDP1 cell CPT	HepG2 tox	DT40 TDP1 no CPT
COc1ccc(S(=O)(=O)N2CCCC2c2cccs2)cc1 (centres undefined)	?	0.0%	0.0	5.8µM*	-21.1%	8.2µM*
CCc1ccc(C(=O)c2cn(CC(=O)Nc3ccc(F)c(F)c3)c3cc(OC)c(OC)cc3c2=O)cc1	?	3.8%	·	20.6µM*	-21.9%	16.4µM*
CCC(C)C(N)C(=O)NC(CC(N)=O)C(=O)NC(CC(C)C)C(=O)NC(CCCCN)C(=O)NC(C)C(=O)NC(CC(C)C)C(=O)NC(C)C(=O)NC(C)C(=O)NC(CC(C)C)C(=O)NC(C)C(=O)NC(CCCCN)C(=O)NC(CCCCN)C(=O)NC(C(=O)NC(CC(C)C)C(N)=O)C(C)CC (centres undefined)	·	12.8%	·	·	·	·
COc1ccc(N(CC(=O)Nc2cc(C)ccc2C)S(=O)(=O)c2c(C)noc2C)cc1	-17.5%	1.1%	44.6	?	1.1%	-26.5%
O=C(CSc1c2c(nc3ccc(Cl)cc13)CCCC2)N1CCN(c2ccc(Cl)cc2)CC1	-16.6%	2.3%	·	11.6µM*	-40.8%	16.4µM*
CCN1C(=O)C(CC(=O)Nc2ccc(OC)cc2)N(CCN2CCOCC2)C1=S (centres undefined)	0.0%	2.9%	12.6	-2.1%	-41.3%	-19.5%
NC(=O)c1cc2ccc(O)cc2oc1=NCc1ccccc1	73.2%	1.2%	-11.1	18.4µM*	-34.9%	?
Cc1ccc(C)c(N2CCN(CC(=O)Nc3ccc([N+](=O)[O-])cc3C(=O)Nc3ccccc3F)CC2)c1	-14.3%	5.9%	29.6	?	-2.5%	?
COc1ccc(-c2oc3ncn4nc(COc5ccc(C)cc5)nc4c3c2-c2ccc(OC)cc2)cc1	-11.1%	-2.2%[12.3 µM]	·	-3.4%	-3.1%	?
CC1OC2(C)OC(=N)C1(C#N)C(C#N)(C#N)C2c1ccccc1 (centres undefined)	-0.5%	0.0%	0.0	-22.7%	-0.9%	?
CC(=O)Nc1ccc(C(=O)COC(=O)C2CC2)c(F)c1	8.0%	-9.0%	-0.7	14.0%	-9.7%	4.6%
O=C(C[n+]1cc(Br)cc(Br)c1)c1ccc2ccccc2c1	3.1%	·	·	-24.4%	12.7%	?
CCn1cc(C(=O)N2CCCC(CO)(Cc3ccccc3C)C2)cn1 (centres undefined)	-5.0%	0.9%	31.8	-0.8%	7.0%	12.3%
COC(=O)c1ccc(OC(=O)CS(=O)c2ccccc2[N+](=O)[O-])cc1 (centres undefined)	3.9%	·	-0.6	?	-3.7%	25.9µM*
CSCCC(NC(=O)CCC(=O)OCC(=O)[C@@]1(O)CCC2[C@@H]3CCC4=CC(=O)C=C[C@]4(C)C3[C@@H](O)C[C@@]21C)C(=O)O (some centres undefined)	138.6%	·	-54.8*	-14.1%	-1.5%	-1.7%
Cc1ccc2c(c1)c1n[nH]c(=S)nc1n2CCc1ccccc1	-13.4%	·	17.4	16.4µM*	-9.9%	25.9µM*
O=C(COc1ccccc1C(=O)Nc1ccccc1)Nc1cccc([N+](=O)[O-])c1	-2.0%	·	·	12.6µM*	-1.5%	?
O=C(Nc1ccc(S(=O)(=O)N2CCCC2)cc1)Nc1ccc(F)cc1F	-5.0%	·	-13.1	?	-23.7%	29.1µM*
C=C1CCC2[C@](C)(CO)[C@H](O)CC[C@@]2(C)[C@@H]1C/C=C1\C(=O)OC[C@H]1O (some centres undefined)	31.6%	·	-87.7*	3.66µM*	8.7%	4.61µM*
O=C(c1cc2ccccc2oc1=O)N1CCN(c2ccc(Cl)cc2)CC1	0.4%	-3.2%	·	?	-1.1%	20.6µM*
Clc1ccccc1COc1ccc(/C=N/n2cnnc2)cc1	-1.8%	79.4µM*	9.6	?	-1.0%	?
COc1ccc(CCNC(=O)CCc2c(C)nc3c(c(C)nn3-c3ccccc3)c2C)c(OC)c1	-34.5%	10.1%	·	23.1µM*	-2.0%	16.4µM*
COc1cc(C(C)=O)ccc1OCC(O)CN1CCN(c2cc(C)cc(C)c2)CC1 (centres undefined)	-14.5%	·	-15.1	?	-22.4%	16.4µM*
COc1ccc(-n2ncc3c(N4CCN(c5cc(C)ccc5C)CC4)ncnc32)cc1	2.7%	2.9%	2.0	-0.4%	-7.1%	?
COc1ccc(-n2c(=O)c3c(c4cc(OC)ccc4n3C)n(CC(=O)NCC3CCCO3)c2=O)cc1 (centres undefined)	4.4%	5.6%	·	-5.4%	-9.6%	?
SMILES	TGFb SMAD3 inh	TDP1 inh	IL1B secr inh	TDP1 cell CPT	HepG2 tox	DT40 TDP1 no CPT
Clc1cc(-c2ccccc2)nc(-c2ccccc2)n1	21.4%	·	-51.6*	?	-1.0%	-21.3%
CCC1CCC2(C1)N=C(Nc1nc3ccccc3o1)NC1=C2C(=O)CCC1 (centres undefined)	·	1.7%	·	·	·	·
C=CCn1c(OCc2ccccc2)n[nH]c1=S	4.9%	·	22.2	5.2%	-0.7%	-23.1%
Cc1cc(C)c2cc(C#N)c(N3CCCN(S(=O)(=O)c4ccccc4)CC3)nc2c1	0.8%	·	29.3	-6.9%	-2.8%	?
COCCCNC(=O)C[C@@H]1C[C@@]2(C(=O)OC)CCCCC=C2N(CCC2=CCCCC2)C1=O	·	·	1.0	?	·	16.4µM*
CCN(CC)CCCNC(=O)CSc1c2c(nc3cc(Cl)ccc13)CCCC2	11.2µM*	1.2%	0.0	8.2µM*	22.4µM*	5.8µM*
Cc1ccccc1/C=N/N1C(=O)CSC1=S	-19.2%	·	-4.6	-13.8%	-9.4%	-20.1%
CO/N=C(\C(=O)N[C@@H]1C(=O)N2C(C(=O)[O-])=C(C[n+]3cccc4c3CCC4)CS[C@H]12)c1csc(N)n1	·	·	·	?	·	-29.8%
CCSc1nn(CC(=O)Nc2cccc(Cl)c2)c(N)c1S(=O)(=O)c1ccc(OC)cc1	?	5.3%	·	?	-27.3%	?
CCOc1ccccc1C(=O)NC(C(=O)N(C)Cc1ccc2c(c1)OCO2)C(C)C (centres undefined)	-6.1%	0.2%[56.1 µM]	18.3	18.4µM*	-2.0%	?
COc1ncnc2c1ncn2CCCN(C)CCc1ccccn1	6.1%	·	0.0	-10.4%	-4.7%	2.4%
NS(=O)(=O)c1ccc(O)c(NC(=O)c2ccc([N+](=O)[O-])o2)c1	-35.2%	-5.1%	-61.0*	?	-37.1%	?
CC1(C)CC(n2c(NCCO)nc3c(c2=O)C2(CCCC2)Cc2ccccc2-3)CCO1 (centres undefined)	?	6.1%	-66.4*	?	-61.2%	?
CCOC(=O)c1c(C)c(-c2ccccc2)n(CC(=O)Nc2cc(OC)cc(OC)c2)c1C	?	1.0%	·	?	-31.2%	?

Screening data (PubChem BioAssay)
